Laboratory results as given in PubChem BioAssay AID651610 (Broad Institute, 2012).
About 3,900 (1.1%) of roughly 360,000 compounds were called active.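 The calls were made as follows: active = mean replicate inhibition score of at least 50 and every replicate individually at or above 50; inconclusive = only one of the two criteria met; inactive = mean below 50 and not all replicates reaching 50.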 The sample as a whole holds a higher share of actives than the screen did.

Assay: inhibitors of HIV-1 Env-driven cell-cell fusion, primary screen, HeLa-JRFL effector, CEM21 target cells, luciferase (AID 651610);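 also: 0% = plate neutral controls and 100% = maraviroc near 300 nM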
Details: active compounds read high; at 16.7 µM unless noted
With C[C@H](CO)N1C[C@H](C)[C@H](CN(C)C(=O)NC2CCCCC2)OCCCC[C@H](C)Oc2ccc(NC(=O)Nc3ccc4c(c3)OCO4)cc2C1=O the inhibition was 18.2% (inactive). In the case of CCCCNC(=O)N(O)C1N(/N=C/c2ccccc2O)C(=S)SC1(C)C (stereo not drawn), the inhibition is reported as 89.7% [at 12.3 µM] (active). In the case of CC1(C)OC(=O)C2=C(CC(CCc3ccccc3)OC2c2ccc(Cl)cc2)O1 (stereo not drawn), the inhibition is reported as -17.2% [at 12.3 µM] (inactive). With Cn1cccc1Cc1nnc(SCC(=O)NCCc2ccccc2)n1-c1ccc(F)cc1 the inhibition was 16% [at 12.3 µM] (inactive). For O=C1[C@H]2[C@@H](c3ccc(F)cc3)N3C(=O)N(c4ccc(C(F)(F)F)cc4)C(=O)[C@@]3(Cc3ccccc3)[C@H]2C(=O)N1C1CCCCC1, the inhibition was 79% [at 12.3 µM] (active). With CNc1nc(Nc2ccc(C)c(Cl)c2)nc(N)c1[N+](=O)[O-] the inhibition was 17.7% [at 12.3 µM] (inactive). For CCCNC(=O)C[C@@H]1CC[C@H]2[C@H](COc3ccc(NC(=O)CCC)cc3C(=O)N2C)O1, the inhibition was -1.97% (inactive). For O=C(NCc1ccncn1)[C@@H]1[C@@H](CO)[C@@H]2Cn3c(ccc(-c4ccc(F)cc4)c3=O)[C@@H]2N1CC1CC1, the inhibition was -1.91% (inactive). With C[C@@H]1CN([C@@H](C)CO)C(=O)c2cccc(NC(=O)C3CCOCC3)c2O[C@H]1CN(C)C(=O)NC1CCCCC1 the inhibition was 10.1% (inactive). With COc1ccc(-n2c(C)cc(C(=O)COC(=O)c3cc(OC)c(OC)cc3NC(=O)c3cccs3)c2C)cc1 the inhibition was -7.79% [at 12.3 µM] (inactive). For CC(C)(C)N1C(=O)[C@H]2[C@@H](c3ccc(Br)cc3)N3C(=O)N(c4cccc(Cl)c4)C(=O)[C@@]3(C)[C@H]2C1=O, the inhibition was 72.7% [at 12.3 µM] (active). In the case of N#C[C@H]1[C@H](c2ccc(C#Cc3ccc(F)cc3)cc2)[C@@H](CO)N1C(=O)C1CCCC1, the inhibition is reported as 10.1% (inactive). In the case of COc1cccc(CNCCc2c[nH]c3ccccc23)c1OCc1ccccc1F, the inhibition is reported as 79.1% [at 12.3 µM] (active). For CCc1ccc(-c2nc(SCC(=O)NC3CCCC3)n[nH]2)cc1, the inhibition was 56.7% [at 12.3 µM] (active). For CC(C)(C)NC(=O)C(CCc1ccccc1)n1c(=O)c(-c2ccccc2)nc2ccccc21 (stereo not drawn), the inhibition was 20.1% [at 12.3 µM] (inactive). For C[C@@H]1CCCCO[C@@H](CN(C)Cc2ccc3c(c2)OCO3)[C@@H](C)CN([C@@H](C)CO)C(=O)c2cc(NC(=O)C3CCCCC3)ccc2O1, the inhibition was -19.5% (inactive). With CN(C)C(=O)C[C@@H]1CC[C@H](NC(=O)NC2CCCC2)[C@H](CO)O1 the inhibition was 2.96% (inactive). In the case of COc1ccc(S(=O)(=O)N2CCOCC2)cc1NC(=O)COc1ccccc1, the inhibition is reported as -4.29% [at 12.3 µM] (inactive). In the case of CCOC(=O)c1c(C)[nH]c2c1-c1ccccc1C(=O)C2=O, the inhibition is reported as 58.9% [at 12.3 µM] (active). With CC1CCN(C(=O)c2cc3nc(C4CC4)cc(C(F)(F)F)n3n2)CC1 the inhibition was 12.6% [at 12.3 µM] (inactive). With Cc1ccc(S(=O)(=O)NCCC(=O)OCC(=O)N(C)c2ccccc2)cc1 the inhibition was -4.53% [at 12.3 µM] (inactive). In the case of CCOC(=O)[C@]12CCCC=C1N(CCC1=CCCCC1)C(=O)[C@H](CC(=O)NCCCOC)C2, the inhibition is reported as 20% [at 12.3 µM] (inactive). With C[C@@H]1CCCCO[C@@H](CN(C)Cc2ccc(C(=O)O)cc2)[C@@H](C)CN([C@@H](C)CO)C(=O)c2cc(NC(=O)Nc3ccc(C(F)(F)F)cc3)ccc2O1 the inhibition was -4.94% (inactive). With CCCCOCCCNC(=O)C[C@@H]1C[C@@]2(C(=O)OC)CCCCC=C2N(CCC2=CCCCC2)C1=O the inhibition was 63.6% [at 12.3 µM] (active). For Cc1noc(C)c1NC(=O)N[C@@H]1C=C[C@H](CC(=O)N2CCCCC2)O[C@H]1CO, the inhibition was 7.13% (inactive). In the case of COc1ccccc1-c1cnc2c(c1)C(=O)N([C@@H](C)CO)C[C@H](C)[C@H](CN(C)C(=O)c1ccncc1)O2, the inhibition is reported as 2.54% (inactive). For NC(=O)CSc1nnc(NC(=O)c2ccc(Br)o2)s1, the inhibition was -7.67% [at 12.3 µM] (inactive). For C[C@H]1CN([C@@H](C)CO)C(=O)c2cc(C#CC3(O)CCCC3)cnc2O[C@@H]1CN(C)C(=O)Cc1ccccc1, the inhibition was 15.7% (inactive). In the case of CO[C@H]1CN(C)C(=O)c2ccc(NC(=O)C3CC3)cc2OC[C@@H](C)N(C(=O)c2ccccn2)C[C@@H]1C, the inhibition is reported as 3.53% (inactive). In the case of COc1ccc(C(=O)Nc2cc(S(=O)(=O)N3CCCC3)ccc2Cl)cc1, the inhibition is reported as -8.82% [at 12.3 µM] (inactive). For Cc1ccc(Cc2c(-c3ccc(Cl)cc3)nc3c4ccccc4ccn23)cc1, the inhibition was 0.563% [at 12.3 µM] (inactive). In the case of C[C@H]1CN([C@@H](C)CO)C(=O)c2cc(-c3cccnc3)cnc2O[C@@H]1CN(C)C(=O)C1CC1, the inhibition is reported as 1.19% (inactive). In the case of C[C@@H]1CCCCO[C@@H](CN(C)C(=O)C2CCCCC2)[C@H](C)CN([C@H](C)CO)C(=O)c2cc(NC(=O)Cc3ccccc3)ccc2O1, the inhibition is reported as -36.4% (inactive). In the case of C[C@H]1CN([C@@H](C)CO)S(=O)(=O)c2ccc(C#CC3CCCC3)cc2O[C@@H]1CN(C)C(=O)c1cccc(F)c1, the inhibition is reported as 33.9% (inactive). For CSCCC(C(=O)NC(C)(C)C)n1c(-c2ccccc2)nc2ccccc21 (stereo not drawn), the inhibition was 56.4% [at 12.3 µM] (active). In the case of NC(Cc1ccc(F)cc1)c1csc(Nc2nncc3ccccc23)n1 (stereo not drawn), the inhibition is reported as 58.7% [at 12.3 µM] (active). In the case of CC(C)OCCCNc1nc2c(c(=O)n(Cc3ccccc3F)c(=O)n2C)n1C, the inhibition is reported as 4.04% [at 12.3 µM] (inactive). In the case of CC[C@]1(C(=O)OC)[C@H]2C(=O)N(Cc3ccccc3)C(=O)[C@H]2[C@H]2CN=C(SCc3ccccc3)N21, the inhibition is reported as 93.6% [at 12.3 µM] (active). In the case of C[C@@H]1CCCCO[C@H](CN(C)Cc2ccc(C(F)(F)F)cc2)[C@H](C)CN([C@@H](C)CO)C(=O)c2cc(N(C)C)ccc2O1, the inhibition is reported as 6.26% (inactive). With COc1ccc(N(CC(=O)Nc2cccc3ccccc23)S(C)(=O)=O)c(OC)c1 the inhibition was 4.71% [at 12.3 µM] (inactive). For C#CC(C)(C)NC(=O)CSc1nc2c(c(=O)n(C)c(=O)n2C)n1CCCC, the inhibition was -13.9% [at 12.3 µM] (inactive). For CCCN1C[C@@H](C)[C@@H](OC)CN(C)C(=O)c2ccc(NC(=O)Nc3cccc(F)c3)cc2OC[C@@H]1C, the inhibition was -6.04% (inactive). In the case of CCOC(=O)C(C)Oc1cccc2c(=O)n(CC(=O)N3CCc4ccccc43)ccc12 (stereo not drawn), the inhibition is reported as -10.8% [at 12.3 µM] (inactive). For O=C(NCc1ccco1)c1cc2sccc2n1Cc1ccc(F)cc1, the inhibition was 20.8% [at 12.3 µM] (inactive). With C[C@H](CO)N1C[C@H](C)[C@@H](CN(C)S(=O)(=O)c2ccccc2)Oc2ccc(NC(=O)Nc3ccc(F)cc3)cc2CC1=O the inhibition was -10.6% (inactive). For CC(C)CC#Cc1ccc2c(c1)O[C@H](CN(C)Cc1ccncc1)[C@H](C)CN([C@H](C)CO)S2(=O)=O, the inhibition was 12.7% (inactive). For N#C[C@@H]1[C@@H](c2ccc(-c3ccccc3F)cc2)[C@@H](CO)N1C(=O)C1CC1, the inhibition was -18.6% (inactive). In the case of COc1ccc(-c2cc(-c3ccc(N)cc3)nc(N)c2C#N)cc1OC, the inhibition is reported as 22.6% [at 12.3 µM] (inactive). For CC(C)NC(=O)N(C)C[C@H]1Oc2ncc(C#CC3CCCCC3)cc2C(=O)N([C@H](C)CO)C[C@@H]1C, the inhibition was 5.6% (inactive). In the case of COc1ccc(Cl)cc1NC(=O)CN(C)C(=O)CNC(=O)C12CC3CC(CC(C3)C1)C2, the inhibition is reported as -38.6% [at 12.3 µM] (inactive). In the case of CNC(=O)C1CN(C(=O)c2cccc(S(=O)(=O)N3CCc4ccccc43)c2)c2ccccc2O1 (stereo not drawn), the inhibition is reported as 60.2% [at 12.3 µM] (active). With CCOC(=O)C1CCN(C(=O)COC(=O)C2CCN(S(=O)(=O)c3ccc4c(c3)OCCO4)CC2)CC1 the inhibition was 29.3% [at 12.3 µM] (inactive). In the case of CCOC(=O)N1CCN(C(=O)c2nn(-c3ccc(C)cc3)c(=O)c3c2c2ccccc2n3C)CC1, the inhibition is reported as -11% [at 12.3 µM] (inactive). With Cn1c(Nc2cccc(Cl)c2)nc2ccccc21 the inhibition was -29.5% [at 12.3 µM] (inactive). In the case of CN(C)C(=O)c1cccc(-c2cnc3c(NC=O)cc(-c4ccc(C(=O)N5CCOCC5)cc4)cn23)c1, the inhibition is reported as -15.1% [at 12.3 µM] (inactive). In the case of Cc1cc(C(=O)N2CCC(C(=O)O)CC2)c(C(F)(F)F)o1, the inhibition is reported as 87.5% [at 12.3 µM] (active). For COc1ccc(S(=O)(=O)N(C)C[C@@H]2Oc3ccc(NC(=O)Nc4c(C)noc4C)cc3C(=O)N([C@H](C)CO)C[C@@H]2C)cc1, the inhibition was -131% [at 12.3 µM] (inactive). With CSCCC(NS(=O)(=O)c1ccc2c(c1)oc(=O)n2C)C(=O)NCc1ccccc1 (stereo not drawn) the inhibition was -4.2% [at 12.3 µM] (inactive). In the case of Cc1ccc(S(=O)(=O)N(C)C[C@@H]2Oc3ccc(NS(=O)(=O)c4cn(C)cn4)cc3C(=O)N([C@@H](C)CO)C[C@H]2C)cc1, the inhibition is reported as -17.6% (inactive). With CCCCOCCCNC(=O)C[C@@H]1C[C@@]2(C(=O)OCC)CCCC=C2N(CCC2=CCCCC2)C1=O the inhibition was 34.4% [at 12.3 µM] (inactive). With COC(=O)C1=C(C(=O)OC)C2C=C(C(C)C)C1C(=O)C2(C)O (stereo not drawn) the inhibition was -16.5% [at 12.3 µM] (inactive). With Cc1ccccc1S(=O)(=O)N[C@H]1CC[C@H](CCn2cc(-c3ccc(F)cc3)nn2)O[C@H]1CO the inhibition was 4.55% (inactive). In the case of CCS(=O)(=O)N[C@@H]1CC[C@@H](CC(=O)NCC2CC2)O[C@H]1CO, the inhibition is reported as -3.04% (inactive). For COc1ccc2c3c(n(C)c2c1)[C@@H](CO)N(C(=O)Nc1cccc(F)c1)CC31CCN(Cc2nccs2)CC1, the inhibition was 23.1% (inactive). In the case of COc1ccc(CN(C)C[C@@H]2OCCCC[C@@H](C)Oc3ccc(NC(=O)Nc4ccc(OC)cc4)cc3C(=O)N([C@@H](C)CO)C[C@@H]2C)cc1, the inhibition is reported as -18.5% (inactive). In the case of Cc1oc2c(F)c(F)c(F)c(F)c2c1S(=O)(=O)Nc1cccc(C(F)(F)F)c1, the inhibition is reported as 55% [at 12.3 µM] (active). In the case of C[C@@H](O)C#Cc1cnc2c(c1)C(=O)N([C@@H](C)CO)C[C@H](C)[C@H](CN(C)C(=O)c1ccccc1F)O2, the inhibition is reported as 5.54% (inactive). For CC(=O)Nc1ccc(C(=O)/C=C/c2ccc[nH]2)cc1, the inhibition was 3.48% [at 12.3 µM] (inactive). In the case of C[C@@H]1CCCCO[C@H](CN(C)C(=O)CCCN(C)C)[C@H](C)CN([C@H](C)CO)C(=O)c2cc(NC(=O)CCC(F)(F)F)ccc2O1, the inhibition is reported as 6% (inactive). For C[C@H](CO)N1C[C@H](C)[C@@H](CN(C)C(=O)C2CC2)Oc2cc(C#CC3CC3)ccc2S1(=O)=O, the inhibition was 18.8% (inactive). In the case of C[C@@H]1CN([C@@H](C)CO)C(=O)c2cc(NC(=O)Cn3cnnn3)ccc2O[C@H]1CN(C)Cc1ccc(C(F)(F)F)cc1, the inhibition is reported as 12.3% (inactive). For N#Cc1ccc(C(c2nnnn2CCc2ccccc2)N2CCCCCC2)cc1 (stereo not drawn), the inhibition was 90.5% [at 12.3 µM] (active). In the case of O=C(Cc1ccncc1)Nc1ccc2c(c1)[C@@H]1C[C@H](CC(=O)N3CCCCC3)O[C@H](CO)[C@@H]1O2, the inhibition is reported as 9.17% (inactive). In the case of COc1ccc(NCCc2ccccn2)cc1, the inhibition is reported as -6.27% [at 12.3 µM] (inactive). In the case of CCN(CC)C(=O)C1=C(C)N(Cc2ccccc2)C(=O)C(CC(=O)NC(c2ccccc2)c2ccccc2)C1 (stereo not drawn), the inhibition is reported as -23.1% [at 12.3 µM] (inactive). In the case of Cc1noc(C)c1NC(=O)Nc1ccc2c(c1)C(=O)N([C@H](C)CO)C[C@@H](C)[C@H](CN(C)S(=O)(=O)c1ccc(Cl)cc1)OCCCC[C@H](C)O2, the inhibition is reported as -20.3% (inactive). In the case of COC(=O)[C@]12C[C@H](CC(=O)NCCC(C)C)C(=O)N(CCc3ccc(OC)c(OC)c3)C1=C[C@H](C(C)(C)C)O[C@@H]2C, the inhibition is reported as 14.5% [at 12.3 µM] (inactive). With CC1(C(=O)NCc2cccc3ccccc23)CCN1Cc1ccc(-c2ccccc2)o1 (stereo not drawn) the inhibition was 102% [at 12.3 µM] (active).
